This is an account of results in ChEMBL document CHEMBL1961873, “Compounds: GSK PKIS; Assays: Nanosyn kinase panel” (2012).

The target of assay [1] is T1, Serine/threonine-protein kinase D2 (Homo sapiens) (UniProt Q9BZL6).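 Further: mean value of PRKD2 inhibition, from the GSK PKIS screening panel.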
T1 sequence (whole entry): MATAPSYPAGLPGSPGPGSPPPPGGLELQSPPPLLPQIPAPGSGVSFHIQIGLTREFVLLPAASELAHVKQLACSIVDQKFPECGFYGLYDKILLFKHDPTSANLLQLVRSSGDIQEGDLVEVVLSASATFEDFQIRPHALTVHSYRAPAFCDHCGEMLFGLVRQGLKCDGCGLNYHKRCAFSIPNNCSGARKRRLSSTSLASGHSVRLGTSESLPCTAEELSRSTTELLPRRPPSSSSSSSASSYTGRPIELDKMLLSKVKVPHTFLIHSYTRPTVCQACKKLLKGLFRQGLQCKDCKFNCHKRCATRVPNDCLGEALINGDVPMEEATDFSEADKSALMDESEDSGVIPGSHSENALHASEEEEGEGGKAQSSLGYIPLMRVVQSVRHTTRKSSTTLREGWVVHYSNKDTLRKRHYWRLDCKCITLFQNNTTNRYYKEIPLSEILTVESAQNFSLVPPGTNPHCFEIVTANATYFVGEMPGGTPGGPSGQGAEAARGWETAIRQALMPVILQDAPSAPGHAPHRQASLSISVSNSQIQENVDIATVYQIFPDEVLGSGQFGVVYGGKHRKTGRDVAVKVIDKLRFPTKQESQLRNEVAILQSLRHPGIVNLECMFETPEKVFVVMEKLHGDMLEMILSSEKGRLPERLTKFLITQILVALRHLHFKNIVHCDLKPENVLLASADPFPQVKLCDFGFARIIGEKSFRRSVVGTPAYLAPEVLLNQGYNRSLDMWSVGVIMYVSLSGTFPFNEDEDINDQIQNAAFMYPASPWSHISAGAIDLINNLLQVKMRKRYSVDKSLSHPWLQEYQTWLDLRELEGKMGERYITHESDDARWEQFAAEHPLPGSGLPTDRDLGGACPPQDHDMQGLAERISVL
To be noted: at 1 µM.

Assay [2] addresses T2, Serine/threonine-protein kinase D3 (Homo sapiens) (UniProt O94806).
T2 sequence (whole entry): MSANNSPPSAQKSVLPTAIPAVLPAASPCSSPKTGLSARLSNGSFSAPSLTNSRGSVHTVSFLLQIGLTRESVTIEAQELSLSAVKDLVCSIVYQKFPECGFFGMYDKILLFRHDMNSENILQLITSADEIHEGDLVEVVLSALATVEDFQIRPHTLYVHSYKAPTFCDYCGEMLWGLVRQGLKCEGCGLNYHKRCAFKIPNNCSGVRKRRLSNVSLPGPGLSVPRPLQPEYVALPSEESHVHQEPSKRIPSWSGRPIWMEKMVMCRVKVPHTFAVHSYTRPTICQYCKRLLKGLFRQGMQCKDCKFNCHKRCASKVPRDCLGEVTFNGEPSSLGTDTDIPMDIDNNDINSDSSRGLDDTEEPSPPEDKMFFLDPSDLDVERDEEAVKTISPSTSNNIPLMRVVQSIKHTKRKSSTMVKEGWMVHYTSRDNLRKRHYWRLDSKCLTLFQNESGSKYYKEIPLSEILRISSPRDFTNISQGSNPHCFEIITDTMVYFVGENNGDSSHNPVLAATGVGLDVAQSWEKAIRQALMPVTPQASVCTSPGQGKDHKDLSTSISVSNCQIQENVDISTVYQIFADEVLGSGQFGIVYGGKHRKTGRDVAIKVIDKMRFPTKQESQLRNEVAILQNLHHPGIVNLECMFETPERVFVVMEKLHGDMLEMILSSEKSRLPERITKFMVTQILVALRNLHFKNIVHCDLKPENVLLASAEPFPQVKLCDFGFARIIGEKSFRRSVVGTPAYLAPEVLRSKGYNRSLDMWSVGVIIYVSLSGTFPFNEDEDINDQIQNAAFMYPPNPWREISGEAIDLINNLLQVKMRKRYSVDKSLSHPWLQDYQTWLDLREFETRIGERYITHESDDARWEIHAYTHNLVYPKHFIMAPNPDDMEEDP
The following applies: at 0.1 µM.

The target in assay [3] is T2, Serine/threonine-protein kinase D3 (Homo sapiens). The following applies: at 1 µM.
Assay [4] deals with T3, cGMP-dependent protein kinase 1 (Homo sapiens) (UniProt Q13976).
T3 sequence (whole entry): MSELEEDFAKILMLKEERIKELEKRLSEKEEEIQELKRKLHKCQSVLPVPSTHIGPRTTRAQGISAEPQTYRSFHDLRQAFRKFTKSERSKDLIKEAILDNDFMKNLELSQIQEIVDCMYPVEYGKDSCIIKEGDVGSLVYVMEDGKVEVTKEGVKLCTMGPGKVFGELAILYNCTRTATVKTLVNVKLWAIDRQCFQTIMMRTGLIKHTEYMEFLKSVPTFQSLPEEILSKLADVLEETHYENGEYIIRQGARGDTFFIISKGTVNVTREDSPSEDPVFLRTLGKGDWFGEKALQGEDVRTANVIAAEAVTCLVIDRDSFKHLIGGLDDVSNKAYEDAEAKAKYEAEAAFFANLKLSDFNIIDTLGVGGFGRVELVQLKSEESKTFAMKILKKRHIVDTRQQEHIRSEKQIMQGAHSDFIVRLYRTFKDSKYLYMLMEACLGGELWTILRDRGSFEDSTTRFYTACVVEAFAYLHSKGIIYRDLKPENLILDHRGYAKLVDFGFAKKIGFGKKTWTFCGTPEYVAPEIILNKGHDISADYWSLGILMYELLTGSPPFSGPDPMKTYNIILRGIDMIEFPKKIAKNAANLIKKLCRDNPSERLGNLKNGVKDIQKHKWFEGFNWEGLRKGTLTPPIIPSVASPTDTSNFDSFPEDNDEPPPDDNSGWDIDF
To be noted: at 0.1 µM.

In assay [5] the target is T3, cGMP-dependent protein kinase 1 (Homo sapiens). To be noted: at 1 µM.
Assay [6] has as its target T4, cGMP-dependent protein kinase 2 (Homo sapiens) (UniProt Q13237).
T4 sequence (whole entry): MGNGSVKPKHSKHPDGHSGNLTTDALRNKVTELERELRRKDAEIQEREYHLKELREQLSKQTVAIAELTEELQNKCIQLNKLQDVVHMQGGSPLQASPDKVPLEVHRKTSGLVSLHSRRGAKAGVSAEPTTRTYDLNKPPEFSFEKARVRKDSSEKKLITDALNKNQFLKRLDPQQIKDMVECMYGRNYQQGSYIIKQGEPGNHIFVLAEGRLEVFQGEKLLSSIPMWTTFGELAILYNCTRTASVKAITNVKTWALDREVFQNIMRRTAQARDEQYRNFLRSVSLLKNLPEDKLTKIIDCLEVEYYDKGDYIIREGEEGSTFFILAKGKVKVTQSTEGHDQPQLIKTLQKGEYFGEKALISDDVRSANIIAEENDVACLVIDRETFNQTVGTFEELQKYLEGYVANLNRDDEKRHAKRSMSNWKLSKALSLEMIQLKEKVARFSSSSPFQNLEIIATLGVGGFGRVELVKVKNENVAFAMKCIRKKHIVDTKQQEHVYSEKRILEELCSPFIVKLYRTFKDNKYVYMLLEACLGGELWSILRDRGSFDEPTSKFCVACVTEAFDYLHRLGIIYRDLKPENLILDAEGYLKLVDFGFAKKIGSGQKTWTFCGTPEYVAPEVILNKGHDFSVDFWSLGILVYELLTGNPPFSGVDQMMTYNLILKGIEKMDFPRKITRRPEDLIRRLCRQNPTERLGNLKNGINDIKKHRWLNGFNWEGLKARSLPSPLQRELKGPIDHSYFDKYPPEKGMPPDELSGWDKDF
The following applies: at 0.1 µM.

The target of assay [7] is T4, cGMP-dependent protein kinase 2 (Homo sapiens). To be noted: at 1 µM.
The target in assay [8] is T5, cAMP-dependent protein kinase catalytic subunit PRKX (Homo sapiens) (UniProt P51817).
T5 sequence (whole entry): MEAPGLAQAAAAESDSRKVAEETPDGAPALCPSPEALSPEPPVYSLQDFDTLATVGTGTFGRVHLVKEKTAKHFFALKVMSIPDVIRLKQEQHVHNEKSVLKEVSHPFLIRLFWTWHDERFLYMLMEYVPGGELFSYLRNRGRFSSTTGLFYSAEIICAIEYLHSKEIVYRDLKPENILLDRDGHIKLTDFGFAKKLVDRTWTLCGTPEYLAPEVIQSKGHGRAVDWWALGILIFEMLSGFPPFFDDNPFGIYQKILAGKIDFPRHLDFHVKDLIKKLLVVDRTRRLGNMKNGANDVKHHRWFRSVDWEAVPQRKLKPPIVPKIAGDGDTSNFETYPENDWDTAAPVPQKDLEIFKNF
To be noted: at 0.1 µM.

The target in assay [9] is T5, cAMP-dependent protein kinase catalytic subunit PRKX (Homo sapiens). To be noted: at 1 µM.
Assay [10] concerns the target Rho-associated protein kinase 1 (Homo sapiens) (UniProt Q13464). To be noted: at 0.1 µM.
The target is the same in assay [11]. The following applies: at 1 µM.
Assay [12] has as its target Rho-associated protein kinase 2 (Homo sapiens) (UniProt O75116). To be noted: at 0.1 µM.
Assay [13] shares this target. The following applies: at 1 µM.
Assay [14] addresses Ribosomal protein S6 kinase alpha-1 (Homo sapiens) (UniProt Q15418). The following applies: at 0.1 µM.
Assay [15] shares this target. To be noted: at 1 µM.
Assay [16] concerns the target Ribosomal protein S6 kinase alpha-3 (Homo sapiens) (UniProt P51812). To be noted: at 0.1 µM.
Assay [17] shares this target. To be noted: at 1 µM.
The target of assay [18] is Ribosomal protein S6 kinase alpha-2 (Homo sapiens) (UniProt Q15349). To be noted: at 0.1 µM.
Sequence of Ribosomal protein S6 kinase alpha-2 (Homo sapiens) (Q15349 whole entry): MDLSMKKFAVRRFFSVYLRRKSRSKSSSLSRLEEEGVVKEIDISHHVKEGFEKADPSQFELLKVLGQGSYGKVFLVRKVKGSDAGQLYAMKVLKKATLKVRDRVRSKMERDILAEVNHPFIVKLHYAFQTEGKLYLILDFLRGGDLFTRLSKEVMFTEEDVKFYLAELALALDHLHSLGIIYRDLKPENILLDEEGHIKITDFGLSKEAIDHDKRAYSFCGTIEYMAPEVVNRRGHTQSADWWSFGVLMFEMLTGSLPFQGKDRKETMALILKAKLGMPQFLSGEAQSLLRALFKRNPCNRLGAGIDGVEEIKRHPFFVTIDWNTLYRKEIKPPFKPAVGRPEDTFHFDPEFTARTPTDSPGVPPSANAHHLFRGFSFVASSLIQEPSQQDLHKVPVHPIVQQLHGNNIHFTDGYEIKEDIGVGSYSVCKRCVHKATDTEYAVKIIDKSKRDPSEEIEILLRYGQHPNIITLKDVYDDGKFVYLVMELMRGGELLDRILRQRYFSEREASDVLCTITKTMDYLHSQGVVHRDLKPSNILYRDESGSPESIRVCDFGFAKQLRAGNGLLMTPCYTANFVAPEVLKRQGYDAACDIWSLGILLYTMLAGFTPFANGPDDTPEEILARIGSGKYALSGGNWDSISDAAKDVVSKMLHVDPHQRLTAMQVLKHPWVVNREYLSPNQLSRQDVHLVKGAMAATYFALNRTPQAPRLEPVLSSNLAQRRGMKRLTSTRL
Assay [19] shares this target. To be noted: at 1 µM.
Assay [20] has as its target Ribosomal protein S6 kinase alpha-6 (Homo sapiens) (UniProt Q9UK32). The following applies: at 0.1 µM.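 Further: reported value is the mean inhibition of RSK4, from the GSK PKIS kinase inhibitor screen.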

Sequence of Rho-associated protein kinase 1 (Homo sapiens) (Q13464 2-1354 limits assumed): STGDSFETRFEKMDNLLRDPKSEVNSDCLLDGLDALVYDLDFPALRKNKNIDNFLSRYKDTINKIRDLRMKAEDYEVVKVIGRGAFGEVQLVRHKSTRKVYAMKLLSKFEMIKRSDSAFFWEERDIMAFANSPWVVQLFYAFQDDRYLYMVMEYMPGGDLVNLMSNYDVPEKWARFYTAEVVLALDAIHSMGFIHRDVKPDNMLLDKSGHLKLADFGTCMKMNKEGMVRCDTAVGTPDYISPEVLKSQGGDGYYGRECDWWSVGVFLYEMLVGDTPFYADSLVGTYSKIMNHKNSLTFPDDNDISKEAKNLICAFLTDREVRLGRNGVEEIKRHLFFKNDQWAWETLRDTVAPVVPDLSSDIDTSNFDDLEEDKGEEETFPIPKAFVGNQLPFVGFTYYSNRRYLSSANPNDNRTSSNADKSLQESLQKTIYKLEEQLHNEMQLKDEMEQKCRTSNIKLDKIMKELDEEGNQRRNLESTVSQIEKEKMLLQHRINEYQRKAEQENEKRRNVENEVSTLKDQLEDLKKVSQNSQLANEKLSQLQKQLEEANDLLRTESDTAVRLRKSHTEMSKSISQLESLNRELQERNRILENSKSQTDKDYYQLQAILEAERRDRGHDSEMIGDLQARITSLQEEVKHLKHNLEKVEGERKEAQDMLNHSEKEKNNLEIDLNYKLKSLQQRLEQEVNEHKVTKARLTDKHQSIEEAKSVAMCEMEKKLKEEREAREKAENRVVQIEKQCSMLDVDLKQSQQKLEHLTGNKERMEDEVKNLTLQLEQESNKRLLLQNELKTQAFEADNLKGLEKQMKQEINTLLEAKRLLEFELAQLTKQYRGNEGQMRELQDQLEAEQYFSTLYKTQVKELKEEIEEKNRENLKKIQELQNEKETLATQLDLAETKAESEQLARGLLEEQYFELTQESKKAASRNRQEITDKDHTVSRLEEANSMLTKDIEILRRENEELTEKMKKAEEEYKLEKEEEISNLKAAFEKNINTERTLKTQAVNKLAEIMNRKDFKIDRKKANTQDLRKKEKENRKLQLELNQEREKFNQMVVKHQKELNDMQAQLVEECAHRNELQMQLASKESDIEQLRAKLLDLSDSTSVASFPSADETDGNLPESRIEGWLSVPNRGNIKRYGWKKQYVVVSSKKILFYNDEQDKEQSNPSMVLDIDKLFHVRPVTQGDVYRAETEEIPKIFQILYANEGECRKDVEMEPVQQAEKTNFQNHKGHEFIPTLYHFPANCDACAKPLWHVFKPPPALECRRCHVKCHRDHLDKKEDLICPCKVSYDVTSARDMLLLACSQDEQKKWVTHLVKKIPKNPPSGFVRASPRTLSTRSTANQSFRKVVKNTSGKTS
Sequence of Ribosomal protein S6 kinase alpha-1 (Homo sapiens) (Q15418 whole entry): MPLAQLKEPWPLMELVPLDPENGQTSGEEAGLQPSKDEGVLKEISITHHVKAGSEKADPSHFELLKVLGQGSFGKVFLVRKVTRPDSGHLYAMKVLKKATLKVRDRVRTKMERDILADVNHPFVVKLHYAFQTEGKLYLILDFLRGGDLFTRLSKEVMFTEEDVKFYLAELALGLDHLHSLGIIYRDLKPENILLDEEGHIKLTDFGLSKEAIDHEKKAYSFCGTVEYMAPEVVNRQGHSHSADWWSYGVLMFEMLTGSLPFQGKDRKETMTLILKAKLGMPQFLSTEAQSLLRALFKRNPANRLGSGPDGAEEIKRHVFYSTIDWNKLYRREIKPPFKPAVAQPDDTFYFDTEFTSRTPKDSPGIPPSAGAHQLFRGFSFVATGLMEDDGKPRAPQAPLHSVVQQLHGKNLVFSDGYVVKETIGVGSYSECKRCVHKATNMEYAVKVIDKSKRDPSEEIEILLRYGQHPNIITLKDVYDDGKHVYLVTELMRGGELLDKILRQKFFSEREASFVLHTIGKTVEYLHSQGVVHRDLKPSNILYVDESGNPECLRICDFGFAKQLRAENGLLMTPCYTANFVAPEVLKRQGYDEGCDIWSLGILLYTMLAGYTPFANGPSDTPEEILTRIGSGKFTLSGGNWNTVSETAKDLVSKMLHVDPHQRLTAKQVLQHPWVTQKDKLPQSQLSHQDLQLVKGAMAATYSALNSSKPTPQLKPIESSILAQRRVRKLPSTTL
Sequence of Ribosomal protein S6 kinase alpha-6 (Homo sapiens) (Q9UK32 whole entry): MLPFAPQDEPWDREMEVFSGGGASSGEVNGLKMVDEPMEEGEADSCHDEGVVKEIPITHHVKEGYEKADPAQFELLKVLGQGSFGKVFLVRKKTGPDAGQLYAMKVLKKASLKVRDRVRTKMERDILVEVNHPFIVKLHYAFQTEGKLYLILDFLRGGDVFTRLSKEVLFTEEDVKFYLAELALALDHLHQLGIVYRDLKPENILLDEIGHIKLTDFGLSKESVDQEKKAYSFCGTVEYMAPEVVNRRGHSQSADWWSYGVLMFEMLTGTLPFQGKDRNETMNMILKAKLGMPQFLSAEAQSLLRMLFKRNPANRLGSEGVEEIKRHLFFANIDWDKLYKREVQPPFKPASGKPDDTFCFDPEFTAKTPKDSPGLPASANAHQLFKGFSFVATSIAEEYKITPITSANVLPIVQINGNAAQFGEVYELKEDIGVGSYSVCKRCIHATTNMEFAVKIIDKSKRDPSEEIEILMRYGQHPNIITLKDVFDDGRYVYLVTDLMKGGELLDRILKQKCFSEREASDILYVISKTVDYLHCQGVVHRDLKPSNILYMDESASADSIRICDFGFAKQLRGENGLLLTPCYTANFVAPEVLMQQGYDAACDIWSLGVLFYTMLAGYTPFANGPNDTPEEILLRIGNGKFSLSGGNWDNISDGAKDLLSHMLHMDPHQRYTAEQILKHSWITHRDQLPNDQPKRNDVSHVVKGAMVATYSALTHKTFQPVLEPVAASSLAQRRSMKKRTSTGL
Sequence of Rho-associated protein kinase 2 (Homo sapiens) (O75116 whole entry, looked up): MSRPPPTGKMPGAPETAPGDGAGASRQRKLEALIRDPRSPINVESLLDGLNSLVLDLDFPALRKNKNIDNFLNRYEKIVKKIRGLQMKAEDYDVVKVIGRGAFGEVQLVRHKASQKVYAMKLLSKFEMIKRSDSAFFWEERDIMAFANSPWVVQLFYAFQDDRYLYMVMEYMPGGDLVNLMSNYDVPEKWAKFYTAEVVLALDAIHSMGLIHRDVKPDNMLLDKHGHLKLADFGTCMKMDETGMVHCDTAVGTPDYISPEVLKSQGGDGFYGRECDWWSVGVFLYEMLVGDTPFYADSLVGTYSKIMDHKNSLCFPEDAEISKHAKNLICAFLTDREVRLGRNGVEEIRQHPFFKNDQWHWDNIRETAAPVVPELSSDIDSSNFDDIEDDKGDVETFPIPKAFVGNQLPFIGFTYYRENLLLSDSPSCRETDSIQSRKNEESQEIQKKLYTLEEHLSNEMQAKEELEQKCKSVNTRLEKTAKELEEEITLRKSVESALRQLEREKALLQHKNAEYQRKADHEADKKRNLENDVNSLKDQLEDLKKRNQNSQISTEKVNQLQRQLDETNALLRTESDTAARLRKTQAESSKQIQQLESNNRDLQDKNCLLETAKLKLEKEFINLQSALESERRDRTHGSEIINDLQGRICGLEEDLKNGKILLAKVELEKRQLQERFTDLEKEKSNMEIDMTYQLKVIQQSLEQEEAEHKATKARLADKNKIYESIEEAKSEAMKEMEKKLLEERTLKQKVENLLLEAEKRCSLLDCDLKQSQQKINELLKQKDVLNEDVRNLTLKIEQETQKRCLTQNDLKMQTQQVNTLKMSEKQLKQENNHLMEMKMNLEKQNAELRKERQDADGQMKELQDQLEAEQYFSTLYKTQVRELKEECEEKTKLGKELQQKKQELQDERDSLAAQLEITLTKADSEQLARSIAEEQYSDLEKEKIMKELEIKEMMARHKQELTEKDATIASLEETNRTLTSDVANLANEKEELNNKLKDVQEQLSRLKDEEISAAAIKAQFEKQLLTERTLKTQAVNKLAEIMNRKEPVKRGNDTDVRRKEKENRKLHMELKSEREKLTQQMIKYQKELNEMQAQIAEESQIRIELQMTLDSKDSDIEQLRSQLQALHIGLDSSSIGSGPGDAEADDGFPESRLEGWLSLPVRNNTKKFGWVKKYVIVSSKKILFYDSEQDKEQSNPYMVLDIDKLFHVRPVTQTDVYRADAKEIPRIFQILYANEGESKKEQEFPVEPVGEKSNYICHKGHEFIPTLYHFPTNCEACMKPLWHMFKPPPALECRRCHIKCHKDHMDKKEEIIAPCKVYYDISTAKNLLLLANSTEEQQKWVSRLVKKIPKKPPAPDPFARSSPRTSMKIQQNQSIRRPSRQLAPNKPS

By inhibition is commonly meant the change of the read-out against control, counted positive when it falls. As for `CNC(=O)c1cncc(/C=C/c2c(Cl)cccc2Cl)c1`, the inhibition worked out at 3.77% in assay [1]; 1.19% in [2]; 4.45% in assay [3]; 4.02% in [4]; 5.23% in [5]; 1.23% in assay [6]. The inhibition in assay [7] is 4.56%; in assay [8], 1.86%; in assay [9] it was 1.79%; in [10], 1.46%; in [11] it was 1.88%; in [12], 0.61%. Further, the inhibition in assay [13] turned out to be 1.93%; in assay [14], 1.04%; in [15] it was 4.53%; in [16], 0.14%; in [17] it was 1.94%; in assay [18], 1.97%. Further, the inhibition in [19] came to 2.54%; in assay [20], 0.73%.
On to `NS(=O)(=O)c1cccc(-c2ccc3c(NC(=O)C4CC4)n[nH]c3c2)c1`, for which the inhibition in assay [1] was -0.76%; in [2] it was -0.43%; in [3], 0.3%; in assay [4] it was 0.48%; in assay [5] it was 0.57%; in assay [6], 0.6%. For the same compound, the inhibition in assay [7] is 1.3%; in assay [8], 0.01%; in [9], 1.02%; in [10], 1.29%; in assay [11] it was 1.53%; in [12] it was 0.53%. Also, the inhibition in assay [13] was 2.48%; in assay [14], 0.46%; in assay [15], 3.07%; in [16], 0.8%; in assay [17] it was 2.45%; in assay [18] it was -0.89%. Moreover, the inhibition in assay [19] is 0.27%; in assay [20] it was -0.55%.
With `c1cnn2ncc(-c3ccnc(Nc4ccc5c(c4)OCCO5)n3)c2c1`, the inhibition in assay [1] came to 38.2%; in assay [2], 7.82%; in assay [3] it was 50.5%; in assay [4], 4.87%; in assay [5], 18.9%; in assay [6], 1.98%. The inhibition in assay [7] was determined as 8.51%; in assay [8] it was 1.25%; in assay [9] it was 2.29%; in assay [10] it was 1.28%; in [11], 9.73%; in assay [12], 4.95%. The inhibition in [13] amounted to 19.1%; in assay [14] it was 2.62%; in assay [15] it was 7.26%; in assay [16], 0.94%; in assay [17] it was 4.28%; in assay [18], 2.89%. Besides, the inhibition is 4.85% in [19] and 3.28% in [20].
